Test results: PubChem BioAssay (Tox21)
Results filed as inconclusive are left out. Calls of active or inactive are those of the source. Unless noted, calls come from the whole dose curve; as a rule, active = well fitted curve in the direction sought with a large enough effect in the repeat runs; inconclusive = weak or mixed curves; inactive = no such curve, though single readings can be large; an effect the other way counts as inactive or inconclusive.

What was measured:
[1] = qHTS assay to identify small molecule agonists of the RXR signaling pathway - cell viability counter screen (AID 1159529); note: series mostly up to about 77 µM; nearly all actives have a fitted effect of over 50% in size
Summary of the method: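 CellTiter-Glo luminescence gave viability in the wells also read for beta-lactamase. Cells (RXR-alpha-UAS-bla HEK 293T, 2% charcoal-stripped FBS medium) had 5 hr plating, then 16 hr compound exposure at 37 C; tetraoctyl ammonium bromide served as positive control.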

[2] = qHTS assay to identify small molecule antagonists of the retinoid acid receptor (RAR) signaling pathway - cell viability counter screen (AID 1159551); note: nearly all actives have a fitted effect of over 35% in size
Summary of the method: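 In this counter screen, the RARE-luciferase line C3RL4 was exposed for 6 h at 37 C and 5% CO2 to compounds with retinol at 1 uM final. Cellular ATP, read by luminescence, served as the viability measure.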

[3] = qHTS assay to identify small molecule antagonists of the retinoic acid receptor (RAR) signaling pathway (AID 1159552; note: nearly all actives have a fitted effect of over 50% in size)
Summary of the method: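 Luminescent RARE reporter read-out in C3RL4 cells: 6 hr co-treatment at 37 C of test compounds with retinol at 1 uM final. Cells plated overnight beforehand; luciferase reagent incubated 30 min at room temperature before reading.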

[4] = qHTS assay to identify small molecule agonists of the retinoic acid receptor (RAR) signaling pathway (AID 1159553); note: potency is the fitted concentration of half-maximal effect
Summary of the method: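 In this cell-based screen, 1,000 C3RL4 cells per well were cultured overnight, dosed with test chemicals in DMSO for 6 hr, and assessed for RARE luciferase luminescence.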

[5] = qHTS assay to identify small molecule antagonists of the estrogen related receptor (ERR) signaling pathway from Tox21 library - cell viability counter screen (AID 1224834); note: nearly all actives have a fitted effect of over 30% in size
Summary of the method: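 Counter screen run in ERR cells (2,000 cells/well): cells pre-incubated 6 h, then treated with compounds for 17.5 h at 37 C. Fluorescence was read 30 min after CellTiter-Fluor addition.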

[6] = target: Luciferin 4-monooxygenase (Photinus pyralis) (UniProt P08659); assay: qHTS assay to identify small molecule inhibitors of firefly luciferase (AID 1224835); note: series mostly up to about 120 µM; nearly all actives have a fitted effect of over 25% in size
Summary of the method: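 Biochemical qHTS: compounds run as interplate titrations against purified firefly enzyme, with D-luciferin and ATP each at its KM concentration. Light output recorded by CCD imaging.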

[7] = qHTS assay to identify small molecule agonists of the constitutive androstane receptor (CAR) signaling pathway - cell viability counter screen (AID 1224836); note: series mostly up to about 92 µM; nearly all actives have a fitted effect of over 45% in size
Summary of the method: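 Cell viability multiplexed with the CAR agonist screen: CellTiter-Fluor fluorescence after 23 hr at 37 C. HepG2-CYP2B6-hCAR cells got compounds at 15 concentrations with PK11195 at 0.75 uM final.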

[8] = qHTS assay to identify small molecule antagonists of the constitutive androstane receptor (CAR) signaling pathway - cell viability counter screen (AID 1224837); note: series mostly up to about 92 µM; nearly all actives have a fitted effect of over 45% in size
Summary of the method: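 CITCO at 50 nM final was added alongside compounds (15 concentrations) to double-stable hCAR/CYP2B6-2.2kb HepG2 cells. Following 23 hr at 37 C, cell viability was quantified by CellTiter-Fluor fluorescence intensity.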

[9] = qHTS assay to identify small molecule antagonists of the estrogen related receptor signaling pathway with the pleiotropic PPARgamma coactivator (PGC) from Tox21 10K library - cell viability counter screen (AID 1224840; active = well fitted cell-killing curve with a large enough effect in the repeat runs, not every such curve was filed as active; note: nearly all actives have a fitted effect of over 40% in size)
Summary of the method: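 Readout: fluorescence intensity from CellTiter-Fluor after 30 min at 37 C/5% CO2. Preceded by 17.5 h treatment of PGC/ERR cells with DMSO-dissolved compounds, added 6 h post-seeding.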

[10] = qHTS assay to identify small molecule antagonists of the estrogen related receptor signaling pathway with the pleiotropic PPARgamma coactivator (PGC) from Tox21 10K library (AID 1224841; call rule not given here; note: series mostly up to about 92 µM; actives are mostly falling curves and most rising ones were filed inactive; nearly all actives have a fitted effect of over 50% in size)
Summary of the method: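 One-Glo luminescence, measured after half an hour at room temperature, quantified reporter output of PGC/ERR cells. These had been plated at 2,000 per well, incubated 6 h, dosed with compounds in DMSO, then kept 18 h at 37 C.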

[11] = qHTS assay to identify small molecule antagonists of the estrogen related receptor (ERR) signaling pathway - cell viability counter screen (AID 1224818); note: series mostly up to about 46 µM
Summary of the method: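 Viability of ERR cells, CellTiter-Fluor fluorescence; 17.5 h compound exposure at 37 C, DMSO vehicle; 30 min reagent incubation at 37 C/5% CO2.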

[12] = qHTS assay to identify small molecule antagonists of the estrogen related receptor signaling pathway with the pleiotropic PPARgamma coactivator (PGC) cell viability counter screen (AID 1224822; note: series mostly up to about 46 µM)
Summary of the method: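 17.5 h compound treatment of PGC/ERR cells at 37 C; readout CellTiter-Fluor fluorescence; run alongside the PGC/ERR antagonist screen to flag cytotoxic compounds.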

[13] = target: Nuclear receptor subfamily 1 group I member 3 (Homo sapiens) (UniProt Q14994); assay: qHTS assay to identify small molecule antagonists of the constitutive androstane receptor (CAR) signaling pathway (AID 1224838); note: nearly all actives have a fitted effect of over 40% in size
Summary of the method: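 Inhibition of CITCO-driven (50 nM final) CYP2B6 reporter expression is measured in HepG2 cells stably carrying hCAR. Fifteen compound concentrations are applied for 24 h at 37 C, followed by luciferase luminescence.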

[14] = target: Nuclear receptor subfamily 1 group I member 3 (Homo sapiens) (UniProt Q14994); assay: qHTS assay to identify small molecule agonists of the constitutive androstane receptor (CAR) signaling pathway (AID 1224839); note: series mostly up to about 92 µM; nearly all actives have a fitted effect of over 15% in size
Summary of the method: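 Luminescent ONE-Glo read-out after 24 hr, 37 C exposure of double-stable HepG2-CYP2B6-hCAR reporter cells to a 15-point compound series, in the presence of 0.75 uM PK11195 (final).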

[15] = qHTS assay to identify small molecule agonists of the estrogen related receptor signaling pathway with the pleiotropic PPARgamma coactivator (PGC) from Tox21 10K library (AID 1224842); note: nearly all actives have a fitted effect of over 15% in size
Summary of the method: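 PGC/ERR reporter cell line, 2,000 cells per well, incubated 6 h at 37 C before 23 nL compound in DMSO was added. After 18 h at 37 C, One-Glo luminescence read following 30 min at room temperature.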

Measured: Potency

Sequence of Nuclear receptor subfamily 1 group I member 3 (Homo sapiens) (Q14994 whole entry, looked up): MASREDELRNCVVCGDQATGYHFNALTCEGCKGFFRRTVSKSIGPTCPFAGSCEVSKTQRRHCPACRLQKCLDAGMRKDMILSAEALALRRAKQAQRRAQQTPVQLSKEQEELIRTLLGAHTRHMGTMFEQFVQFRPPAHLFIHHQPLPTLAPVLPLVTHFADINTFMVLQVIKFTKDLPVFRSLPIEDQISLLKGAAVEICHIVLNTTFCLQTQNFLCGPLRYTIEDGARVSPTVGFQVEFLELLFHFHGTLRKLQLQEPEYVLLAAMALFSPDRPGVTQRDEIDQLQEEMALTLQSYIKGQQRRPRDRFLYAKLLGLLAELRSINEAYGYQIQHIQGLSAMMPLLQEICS
Sequence of Luciferin 4-monooxygenase (Photinus pyralis) (P08659 whole entry, looked up): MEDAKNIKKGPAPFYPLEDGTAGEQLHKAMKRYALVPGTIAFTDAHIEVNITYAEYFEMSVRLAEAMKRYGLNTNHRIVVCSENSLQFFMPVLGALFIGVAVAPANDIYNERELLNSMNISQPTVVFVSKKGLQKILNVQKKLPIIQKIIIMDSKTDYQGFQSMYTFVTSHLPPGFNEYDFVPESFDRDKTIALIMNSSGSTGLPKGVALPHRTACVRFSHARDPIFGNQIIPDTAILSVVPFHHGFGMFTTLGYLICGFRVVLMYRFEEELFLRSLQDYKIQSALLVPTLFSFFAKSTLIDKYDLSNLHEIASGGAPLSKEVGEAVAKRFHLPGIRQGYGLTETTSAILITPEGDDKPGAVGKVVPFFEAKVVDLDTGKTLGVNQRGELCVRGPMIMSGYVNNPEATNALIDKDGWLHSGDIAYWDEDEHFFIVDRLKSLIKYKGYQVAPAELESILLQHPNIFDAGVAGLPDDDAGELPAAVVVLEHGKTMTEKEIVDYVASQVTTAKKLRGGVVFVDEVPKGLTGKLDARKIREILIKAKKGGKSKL

COc1cc(C)ccc1C(C)C
inactive: [1] | [2] | [3] | [4] | [5] | [6] | [7] | [8] | [9] | [10]

CN(C)CC[C@@H](c1ccc(Cl)cc1)c1ccccn1
inactive: [1] | [2] | [11] | [12] | [7] | [8] | [9]

O=C(CC(=O)C(F)(F)F)c1ccccc1
inactive: [1] | [2] | [3] | [7] | [8] | [13] | [10]
active: [4] 22 µM

CC(C)O
inactive: [1] | [2] | [5] | [6] | [7] | [8] | [13] | [9]

CCC(=O)O[C@]1(C(=O)SCF)[C@H](C)C[C@H]2[C@@H]3C[C@H](F)C4=CC(=O)C=C[C@]4(C)[C@@]3(F)[C@@H](O)C[C@@]21C
inactive: [1] | [2] | [4] | [6] | [8] | [13] | [9] | [10]

Cc1c(-c2ccccc2)oc2c(C(=O)OCCN3CCCCC3)cccc2c1=O
inactive: [1] | [2] | [5] | [6] | [7] | [8] | [13] | [9]

Cc1c(N)cccc1N
inactive: [1] | [2] | [6] | [7] | [8] | [13] | [14] | [9]

NNS(=O)(=O)c1ccc(Oc2ccc(S(=O)(=O)NN)cc2)cc1
inactive: [1] | [2] | [3] | [4] | [5] | [6] | [7] | [8] | [9] | [10] | [15]

O=C1CCCCC1C1CCCCC1 (stereo not drawn)
inactive: [1] | [2] | [3] | [4] | [5] | [6] | [7] | [8] | [9]

COC(=O)C(C)O (stereo not drawn)
inactive: [1] | [2] | [3] | [4] | [5] | [6] | [7] | [8] | [9]

C=CC1CO1 (stereo not drawn)
inactive: [1] | [2] | [3] | [4] | [5] | [6] | [7] | [8] | [9]

CCN(CC)CCOc1ccc(Cc2ccccc2)cc1
inactive: [1] | [2] | [5] | [6] | [7] | [8] | [13] | [14] | [9]

CC(C)C(=O)OCC(C)(C)C(O)C(C)C (stereo not drawn)
inactive: [1] | [2] | [3] | [4] | [5] | [6] | [7] | [8] | [9]
